Data on 14 molecules can be found in ChEMBL document CHEMBL3988442, “University of Dundee, Small-Polar-MMV Screening Library” (2021).

For assay [1], the target named is T1, Aspartate--tRNA(Asp/Asn) ligase (Mycobacterium tuberculosis (strain ATCC 25618 / H37Rv)) (UniProt P9WFW3). Note: in the data most compounds retested in dose-response had high values.
T1 sequence (whole entry): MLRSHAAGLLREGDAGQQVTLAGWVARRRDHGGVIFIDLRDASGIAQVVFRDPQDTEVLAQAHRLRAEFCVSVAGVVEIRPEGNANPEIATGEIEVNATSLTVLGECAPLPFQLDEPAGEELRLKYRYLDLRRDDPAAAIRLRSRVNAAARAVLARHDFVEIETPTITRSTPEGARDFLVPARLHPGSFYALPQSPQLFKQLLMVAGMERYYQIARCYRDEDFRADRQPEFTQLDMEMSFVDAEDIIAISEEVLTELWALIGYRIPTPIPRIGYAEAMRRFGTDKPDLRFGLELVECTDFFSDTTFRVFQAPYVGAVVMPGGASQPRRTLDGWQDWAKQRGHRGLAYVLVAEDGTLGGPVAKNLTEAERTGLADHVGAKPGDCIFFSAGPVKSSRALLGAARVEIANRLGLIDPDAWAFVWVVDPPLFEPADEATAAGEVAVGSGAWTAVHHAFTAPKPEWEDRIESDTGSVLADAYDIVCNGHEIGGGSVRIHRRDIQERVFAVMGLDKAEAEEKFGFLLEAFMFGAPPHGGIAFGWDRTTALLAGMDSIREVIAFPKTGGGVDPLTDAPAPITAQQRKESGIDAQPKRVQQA
Put plainly: Assay for Asp RNA synthetase-1 from Mycobacterium tuberculosis. The format is functional. Further details: scale not given: direction of the effect not stated beside the values. The following applies: 30 µM.

For assay [2], the target named is Shiga toxin 2 (Escherichia coli O157:H7) (UniProt P09385+P09386). As to the kind of experiment: E. coli 0.157:H7 Shiga Toxin SOP - stx2 screening assay. Details: scale not given: direction of the effect not stated beside the values. The following applies: 30 µM. The format is functional.

As to `CCCC(NC(=O)c1cc(C)n(C2CC2)c1C)c1nnn[nH]1` (stereo not given), the Percent Effect in assay [1] was -0.908%. On the same count and under the same terms, as for `Cc1ccc(C2COCCN2C(=O)c2ccc(CN(C)C)cc2)o1` (stereo not given), the figure is -1.28%. The same measure, in the same setting: as for `CCOCCn1nnc(C2(NC(=O)c3ccccc3)CCCC2)n1`, the figure is -3.44%; as for `Cc1nccn1CCC1CCCCN1C(=O)c1ccc2[nH]nnc2c1` (stereo not given), 1.02%. The same measure, in the same setting: as for `Cc1cnn(CCNCc2csc(C)n2)c1`, the figure is 0.747%. On to `Cc1noc(C)c1C(=O)N(C)Cc1nc(-c2ccccn2)no1`, for which the Percent Effect in assay [1] is -3.85%. On the same count and under the same terms, as for `CN(CC1(O)CCCN(CCC2CCCCC2)C1=O)C1CCOCC1` (stereo not given), the figure is 0.172%; as for `CSCc1nc(C(C)(C)NC(=O)OC(C)(C)C)no1`, -0.954%; as for `O=C1N(Cc2cccc(F)c2F)CCCC1(O)CNC1CCCC1` (stereo not given), -0.655%. Still for that read-out and setting: as for `CS(=O)(=O)NCC(=O)N1CCCC1c1noc(C2CC2)n1` (stereo not given), the figure is 0.264%. On the same count and under the same terms, as for `Cc1cc(N2CCN(Cc3ccc(C)o3)CC2)cc(C)n1`, the figure is -1.34%; as for `CCSCCC(=O)Nc1ncn(Cc2cccnc2)n1`, -2.31%. On to `Cc1ccc(CNCc2nnc3n2CCCC3C(F)(F)F)s1` (stereo not given), for which the Percent Effect in assay [1] came to 4.24%. Regarding `CC(C)C(C(=O)N1CCC(Nc2cccnn2)CC1)n1cncn1` (stereo not given), the results for the Percent Effect in assay [1] and in assay [2] were 0.434% and 12.4%, respectively.
